Experimental data taken from publication PMC10668032, “Altered binding affinity of SIX1-Q177R correlates with enhanced WNT5A and WNT pathway effector expression in Wilms tumor”.
Whole data set: some 33,000 sequences, median “e-score” near -0.05, cut for the highest 2% near 0.38. What follows is part of a selection rich in the highest values, with near analogues and random picks from the rest.

Molecular target: T1, SIX1-Q177R homeodomain (human, UniProt Q15475 108-198, Q177R)
T1 sequence: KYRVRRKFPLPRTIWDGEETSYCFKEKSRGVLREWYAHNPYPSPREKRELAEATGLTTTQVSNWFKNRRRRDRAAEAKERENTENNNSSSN
Assay: universal protein binding microarray; Universal all-10-mer PBM (8x60K, AMADID 030236), 300 nM GST-tagged protein, Alexa Fluor 488 anti-GST; buffer, salt, pH and temperature not stated (as in Berger); high values mean tight binding
Conditions: protein: ivt; tags: N-terminal GST; dsDNA, one strand shown
Outline: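 Binding was expressed as 8-mer E-scores calculated with the Universal PBM Analysis Suite. The GST-tagged homeodomains, made by in vitro transcription/translation, were applied in duplicate at 300 nM final concentration to universal 'all 10-mer' protein binding microarrays (8×60K format).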

Sequence | binding signal [E-score]
AGTGTCTA | 0.3723 ± 0.00362
AAGTGTAA | 0.4 ± 0.0567
CGTTTACA | 0.154 ± 0.0251
TAATCACA | 0.213 ± 0.0222
AGGCGGTG | 0.2798 ± 0.00206
GGGATCGA | 0.257 ± 0.0548
AGGATACA | 0.159 ± 0.0108
ACCCGCCG | 0.258 ± 0.00942
GGAACCCC | 0.165 ± 0.0247
TCGCACCA | 0.177 ± 0.0487
AACGGGGT | 0.205 ± 0.0313
CAGATTCG | 0.161 ± 0.0252
CCGACGCC | 0.154 ± 0.0342
CGGGAGTA | 0.26 ± 0.0317
CGGATAAC | 0.213 ± 0.00738
ACCGAGTG | 0.363 ± 0.0115
CACCCTAG | 0.3472 ± 0.00144
CACGCTCA | 0.155 ± 0.038
AACACTTA | 0.328 ± 0.0332
AGTCGCGA | 0.189 ± 0.03
TACACGGA | 0.402 ± 0.00597
ACCCGATC | 0.253 ± 0.057
CCAGACAC | 0.37 ± 0.0149
ACCCTATC | 0.17 ± 0.0179
CATAACAC | 0.426 ± 0.00624

Sequence | binding signal [E-score]
CACGCGGG | 0.241 ± 0.00761
GCGATCCC | 0.182 ± 0.0137
AGGGTACA | 0.237 ± 0.00699
ACACGCCA | 0.381 ± 0.0176
ATCGACAC | 0.436 ± 0.0239
CCACTACA | 0.298 ± 0.0151
CACTCACA | 0.228 ± 0.0123
CGTGTTTC | 0.339 ± 0.0138
CGTGTCGC | 0.44 ± 0.0199
ACTACCCC | 0.267 ± 0.00871
GCTCACAC | 0.276 ± 0.0114
CTTTACCC | 0.171 ± 0.0198
CATGGTGG | 0.192 ± 0.00214
ACACACAG | 0.269 ± 0.0266
AAACCCCC | 0.24 ± 0.0528
CACCATCA | 0.231 ± 0.0313
GGTGTGCA | 0.391 ± 0.0295
ACCCCATG | 0.226 ± 0.0299
CACTAGTC | 0.208 ± 0.0318
CCCCCCGA | 0.314 ± 0.0156
AACACTCA | 0.3999 ± 0.00301
GCGGTCGA | 0.152 ± 0.00747
TATCAACA | 0.288 ± 0.0159
ACAATACA | 0.194 ± 0.0158
ATACCTAG | 0.196 ± 0.0172

Sequence | binding signal [E-score]
GGGTGTTA | 0.475 ± 0.00715
AGGGTATC | 0.363 ± 0.0101
GACCCCTA | 0.203 ± 0.0141
CAATACAC | 0.371 ± 0.0193
CGGGTGCA | 0.238 ± 0.0106
CCCCCGAG | 0.188 ± 0.0196
ACACGGAA | 0.398 ± 0.0244
CACCGCTG | 0.249 ± 0.0245
ACTGTACA | 0.223 ± 0.00571
ATTGACCC | 0.167 ± 0.0261
CCCGGTCG | 0.212 ± 0.00566
ACACGAAT | 0.31 ± 0.00916
GAACCCCC | 0.244 ± 0.0572
AACACGCT | 0.379 ± 0.00919
GTGTCCAA | 0.419 ± 0.0151
AATGGACA | 0.174 ± 0.00513
CGTTACAC | 0.424 ± 0.0188
GGTGCTTA | 0.234 ± 0.00599
CACCACTA | 0.3486 ± 0.00204
CGTAACAC | 0.4096 ± 0.00185
ACCCTAGA | 0.176 ± 0.00214
TAGTGTCA | 0.454 ± 0.00792
GTGTGCTA | 0.321 ± 0.0179
ACTGTGTG | 0.177 ± 0.0389
AATTGGGG | 0.17 ± 0.027

Sequence | binding signal [E-score]
CTCACACC | 0.393 ± 0.0106
CACGAACG | 0.207 ± 0.0299
CGGGGTTC | 0.201 ± 0.0287
ACGCAGTG | 0.212 ± 0.0202
AAACACCC | 0.45 ± 0.00506
AAGTGTAG | 0.37 ± 0.0123
AGAACACC | 0.459 ± 0.00494
CACCATAA | 0.303 ± 0.015
GGTCGAAC | 0.22817 ± 0.00017
ATGACGCC | 0.172 ± 0.00576
GGCGATAC | 0.174 ± 0.0165
CACACAAC | 0.153 ± 0.0694
CACACGGG | 0.332 ± 0.0383
GTATACCA | 0.152 ± 0.0219
CACACCGA | 0.405 ± 0.0194
GGACACGA | 0.356 ± 0.0172
CCCCCTCA | 0.223 ± 0.0246
CAGTCACA | 0.1706 ± 0.000283
AACCGGTG | 0.299 ± 0.0429
ACAGAGTG | 0.184 ± 0.0479
ATAACACG | 0.402 ± 0.0181
GCTGTGTA | 0.223 ± 0.0192
GTGCTGTA | 0.164 ± 0.0245
GTATCCTA | 0.187 ± 0.00559
GCTACCAC | 0.181 ± 0.00856

Sequence | binding signal [E-score]
CACTCCCA | 0.273 ± 0.0105
CTGAGGTA | 0.185 ± 0.0187
CTGACACA | 0.297 ± 0.0288
CACCTAAG | 0.263 ± 0.00735
ACCAAACA | 0.244 ± 0.0473
CACCTCCG | 0.344 ± 0.00638
AGGTGTCA | 0.4862 ± 0.000651
CTTGCACC | 0.166 ± 0.00933
ATCGACTC | 0.201 ± 0.019
ACTGGTAC | 0.192 ± 0.00471
ACCCACCA | 0.2 ± 0.00308
AACACGGC | 0.35 ± 0.00429
GCACGGTA | 0.165 ± 0.0341
CACTGTAC | 0.194 ± 0.0212
CCCGTGAC | 0.155 ± 0.00256
ATCGTGTC | 0.413 ± 0.0104
CCGACACA | 0.295 ± 0.0445
GGATCCGA | 0.217 ± 0.0131
ACACACTG | 0.248 ± 0.0191
GCATACAC | 0.406 ± 0.00565
GACACAGC | 0.17 ± 0.0393
CCTCCTAA | 0.197 ± 0.00216
CGACACGA | 0.421 ± 0.0189
CACCTACG | 0.232 ± 0.0231
TACACATA | 0.209 ± 0.0376

Sequence | binding signal [E-score]
CTTCACAC | 0.278 ± 0.0221
AGCGGGTG | 0.333 ± 0.0119
ACAAGGGG | 0.185 ± 0.0199
ACCGCGTG | 0.246 ± 0.00416
AGGCGTAC | 0.221 ± 0.0327
GGGTGTCA | 0.4915 ± 0.00277
CATCTGAC | 0.236 ± 0.0527
AAGCGGTG | 0.214 ± 0.0624
CACACTTA | 0.204 ± 0.00443
ACTTACTC | 0.179 ± 0.00345
TACTCCCA | 0.16 ± 0.038
AGGTGTAA | 0.463 ± 0.021
GACAACAC | 0.386 ± 0.0047
ACCCCCTG | 0.328 ± 0.0317
AGTGTCCC | 0.379 ± 0.0227
ATACCGGA | 0.178 ± 0.0104
GACACGAC | 0.436 ± 0.00629
CCAGTGTA | 0.43 ± 0.0046
ACACCAGA | 0.472 ± 0.00546
ACACTACC | 0.421 ± 0.00623
CACCCTCG | 0.349 ± 0.0215
ACAGGGGT | 0.266 ± 0.0127
AACACCCC | 0.4753 ± 0.00361
ACCACACC | 0.407 ± 0.0186
CACCCGCG | 0.301 ± 0.00786

Sequence | binding signal [E-score]
CTCGTACA | 0.17 ± 0.0125
AGAGACAC | 0.411 ± 0.00648
AACACACT | 0.276 ± 0.0133
CACCAGTG | 0.404 ± 0.0086
CAACACGC | 0.363 ± 0.0087
GGGAGTCA | 0.221 ± 0.0066
AACTCACA | 0.174 ± 0.0813
CTAGTACA | 0.245 ± 0.0089
TCCATGGA | 0.1596 ± 0.000424
GTATCGTA | 0.18 ± 0.0138
ACCCGCGG | 0.171 ± 0.0326
ACTGCATA | 0.2138 ± 0.00024
CAACCCCC | 0.242 ± 0.0559
ACCCCTAA | 0.183 ± 0.0117
AAACACTG | 0.344 ± 0.0208
CCTCAACA | 0.204 ± 0.0178
TCATAACA | 0.23 ± 0.0137
ATCGTGTA | 0.403 ± 0.0236
AGGGGTAC | 0.273 ± 0.0106
CTGGTATC | 0.274 ± 0.0156
CAGCCGAC | 0.196 ± 0.0242
GGGAGTTA | 0.2077 ± 0.00099
